hcDAF-12 act – H. contortus DAF-12 nuclear receptor activators, primary screen, cell-based, luminescence, HEK293, lit1-tk-luc reporter. HEK293 hcDAF-12 lit1-tk-luc reporter; 0% DMSO, 100% Δ7-dafachronic acid. activation, % at 6.8 µM. 1.4% of 370,000 active;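 active = activation above the mean of all tested compounds plus 3 SD, cut at about 5.5% in these data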
FXN GAA850 act – FXN promoter activators, primary screen, cell-based, luciferase luminescence, HEK293 lucGAA850; HEK293 lucGAA850 FXN promoter luciferase reporter, 24 h; percent of 10 µM SAHA response; activation, % at 6 µM; 0.56% of 360,000 active; AID 540364, 2011;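 active = activation above the average of all compounds screened plus 3 SD, cutoff fixed separately per campaign, cut at about 7.5% in these data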
ssDAF-12 act – S. stercoralis DAF-12 nuclear receptor activators, primary screen, cell-based, luminescence, HEK293, GRIP1 co-expression, lit1-tk-luc; Nuclear hormone receptor DAF-12 (Strongyloides stercoralis); HEK293 ssDAF-12/GRIP1 lit1-tk-luc reporter; % of 3 µM dafachronic acid response; activation, % at 6.8 µM; 1% of 370,000 active;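 active = activation above the mean over all tested compounds plus 3 SD, cut at about 0.9% in these data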
DAX1 inh-1 – DAX1 (NR0B1) inhibitors, primary screen, cell-based, HEK293, Gal4-DAX1, luciferase luminescence | 0.99% of 340,000 active | Nuclear receptor subfamily 0 group B member 1 (Homo sapiens), P51843 | inhibition, % at 6.75 µM | HEK293 Gal4-DAX1 luciferase reporter | AID 504766, 2011;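 active = inhibition above the mean over all tested compounds plus 3 SD, cut at about 4.2% in these data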;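 note: inhibition shows as a rise in luminescence from relieved DAX1 repression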
Target sequence (P51843 207-470 limits assumed): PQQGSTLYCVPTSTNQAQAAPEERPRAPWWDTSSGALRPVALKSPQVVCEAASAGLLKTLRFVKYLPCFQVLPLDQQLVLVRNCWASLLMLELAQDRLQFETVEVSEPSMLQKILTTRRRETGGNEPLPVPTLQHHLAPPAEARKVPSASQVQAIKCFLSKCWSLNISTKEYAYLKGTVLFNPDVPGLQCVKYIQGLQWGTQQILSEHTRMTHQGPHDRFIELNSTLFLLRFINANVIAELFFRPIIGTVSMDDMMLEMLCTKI
DAX1 inh-2 – DAX1 (NR0B1) inhibitors on StAR promoter, primary screen, cell-based, luminescence, SF-1 (NR5A1), full-length DAX-1. HEK293T StAR-luciferase reporter, SF-1/DAX-1 repression relief. inhibition, % at 6.8 µM. 1.1% of 370,000 active;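 active = inhibition above the mean over all tested compounds plus 3 SD, cut at about 3.6% in these data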;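 note: higher inhibition means more luminescence from relief of DAX-1 repression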
hgDAF-12 ag – H. glycines DAF-12 receptor agonists, primary screen, cell-based, luminescence, HEK293, GAL4 fusion, UAS-luciferase. Nuclear hormone receptor DAF-12 (Heterodera glycines), GAL4 fusion. HEK293 GAL4-hgDAF12 UAS-luciferase reporter, agonist luminescence; normalized to butyrate control. activation, % at 6.8 µM. 1.8% of 370,000 active. AID 687014, 2013;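 active = activation above a cutoff set at the mean of all screened compounds plus 3 SD, cut at about 10% in these data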
Of the large screens only hits and unclear results are named; the others gave an inactive call. This is a sample that favours compounds with a hit; in the whole collection about 4.5% have one here.

O=P(Nc1ccccc1)(Nc1ccccc1)Oc1cccc(Cl)c1	none
COc1ccc(-n2nnnc2C(CCc2ccccc2)N2CCC3(CC2)C(=O)NCN3c2ccccc2)cc1 (centres undefined)	none (no result: FXN GAA850 act, DAX1 inh-1)
COCCOC(=O)C1=C(N)OC(C)=C(C(=O)OC)C12C(=O)Nc1ccccc12 (centres undefined)	hcDAF-12 act 6.2
Nc1ccc2c(c1)oc1ccccc12	hgDAF-12 ag 11.2
CN1CCN(Cc2cc(=O)n3ccsc3n2)CC1	none
CC12Nc3ccccc3C(=O)N1Cc1cnnn1-c1ccccc12 (centres undefined)	none (no result: FXN GAA850 act, DAX1 inh-1)
Oc1ccc2ccccc2c1CN1CC=C(c2ccccc2)CC1	DAX1 inh-1 5.2
CCOC(=O)CC[C@@H]1CC[C@]2(CCCN(Cc3cccnc3)C2)O1	none (no result: FXN GAA850 act, DAX1 inh-1)
COc1ccc(-n2c(=O)[nH]c3ccccc3c2=O)c(OC)c1	none
O=C1CCCN1CC#CCN1CCCC1	none
COc1cc(C(=O)O)cc(OC)c1OC	DAX1 inh-1 8.4
CCC(C)N1C(=O)/C(=C\c2ccc(N3CCCCCC3)cc2)C(=O)NC1=S (centres undefined)	ssDAF-12 act 5.5
Cc1ccc(N2C(=O)NC(=O)/C(=C/c3ccc(OC(=O)c4cccs4)cc3)C2=O)cc1	none
CN1C2CCC1CC(OC(c1ccccc1)c1ccc(Cl)cc1)C2 (centres undefined)	none (no result: FXN GAA850 act, DAX1 inh-1)
CC1CCCCN1CC(O)c1c[nH]c2ccccc12 (centres undefined)	hcDAF-12 act 6.4
CN(C)c1ccc(CCN2CCOCC2)cc1	ssDAF-12 act 1.2, hgDAF-12 ag 10.8
N#CC[N+]1(CCCNP2(=O)C=C(c3ccccc3)OC(c3ccccc3)=C2)CCOCC1	DAX1 inh-1 6.2
Cc1ccsc1C(=O)C1CCCN(Cc2cnn(C)c2)C1 (centres undefined)	none
COc1ccc2c(c1)NP(=S)(c1ccccc1)N2C (centres undefined)	DAX1 inh-1 5.3, DAX1 inh-2 4.5
O=C1CN(C(=O)COC(=O)Cc2ccccc2)c2ccccc2N1	DAX1 inh-1 4.4
COc1ccc2c(c1)CC1(CN2C)C(=O)NC(=O)N(c2ccc(F)cc2)C1=O (centres undefined)	hcDAF-12 act 6.0
O=C(N/N=C/c1c(O)n(Cc2ccc(F)cc2)c(=O)[nH]c1=O)c1ccccc1	DAX1 inh-1 6.6, hgDAF-12 ag 11
COc1cc2c(c3oc4cccc(O)c4c(=O)c13)[C@@H]1C=CO[C@@H]1O2	none (no result: FXN GAA850 act, DAX1 inh-1)
CN1C(=O)NC(=O)/C(=C\C=C\c2ccccc2[N+](=O)[O-])C1=O	ssDAF-12 act 1.4 (no result: FXN GAA850 act, DAX1 inh-1)
Cc1ccc2cc(C=C(C#N)C#N)c(Cl)nc2c1	ssDAF-12 act 1.4
Cc1c(C(c2ccc(F)cc2)c2c(O)c3ccccc3oc2=O)c(=O)n(-c2ccccc2)n1C (centres undefined)	none
O=C1NC(=O)C(=Cc2ccc(OCCOc3ccc([N+](=O)[O-])cc3)cc2)C(=O)N1	none
Cc1c(N=Nc2c(O)n(-c3ccc(Br)cc3)c(=O)[nH]c2=O)c(=O)n(-c2ccccc2)n1C	none
COc1cc2oc(=O)c(CC(=O)N3C[C@H]4C[C@@H](C3)c3cccc(=O)n3C4)c(C)c2cc1Cl	DAX1 inh-1 4.8
Nc1ccccc1C(=O)OCc1ccc([N+](=O)[O-])cc1	hgDAF-12 ag 11.2
O=C(CF)NC(NC(=S)Nc1ccccc1O)C(Cl)(Cl)Cl (centres undefined)	DAX1 inh-1 4.9
Cc1ccc(OCCOc2cccc(C=C3C(=O)NC(=O)NC3=O)c2)c(C)c1	ssDAF-12 act 1.4, hgDAF-12 ag 11
O=C(N/N=C/c1c(O)n(CCC2=CCCCC2)c(=S)[nH]c1=O)c1ccccc1	hgDAF-12 ag 11
COC(=O)C1=C(C)OC(N)=C(C#N)C12C(=O)Nc1ccccc12 (centres undefined)	none
O=C1NC(=O)N(Cc2ccccc2)C(=O)/C1=C/N1CCCc2ccccc21	hcDAF-12 act 5.8
Cc1c(N)c(C)c([N+](=O)[O-])c(C)c1[N+](=O)[O-]	none
Cc1ccc(-c2nc(N(C)C3CCN(C)CC3)c3ccccc3n2)cc1	hcDAF-12 act 6.0
CN1C(=O)C(Cc2ccccc2)C(=O)N(C)C1=O	none
COc1ccc(N2C(=O)NC(=O)/C(=C/c3cccc(OC(=O)c4cccs4)c3)C2=O)cc1Cl	hcDAF-12 act 5.8 (no result: FXN GAA850 act, DAX1 inh-1)
Cc1nc2ncnn2c(C)c1CCC(=O)N1CCC2(CC1)OCCO2	DAX1 inh-1 4.6
Cc1cc(C)cc(NC(=O)CCNC(=O)N2C[C@H]3C[C@@H](C2)c2cccc(=O)n2C3)c1	DAX1 inh-1 4.3
O=C1NCN(c2ccccc2)C12CCN(C(CCc1ccccc1)c1nnnn1-c1ccc3c(c1)OCCO3)CC2 (centres undefined)	none (no result: FXN GAA850 act, DAX1 inh-1)
O=c1[nH]c(=S)n(C2CC2)c(O)c1C=Nc1ccc2c(c1)OCO2	none
CN1CCCCC1c1ccc(-c2cccnc2)nc1 (centres undefined)	DAX1 inh-1 7.3
COc1ccc2c(c1)C13CCN4CC5=CCOC6CC(=O)N2C1C6C5CC43 (centres undefined)	none (no result: DAX1 inh-1)
O=C(O)Cn1cc(C=C2C(=O)NC(=O)NC2=O)c2ccccc21	none
CC1(C)NC(=S)C(C)(C)N1N=O	ssDAF-12 act 6.5
CN1C(=O)C(=Cc2ccccc2OCc2ccc(Cl)cc2)C(=O)N(C)C1=O	none
O=C1NC(=O)C(=Cc2cc(Cl)ccc2OCc2ccc(C(=O)O)cc2)C(=O)N1	DAX1 inh-1 5.5
COC(=O)C1=C[C@H]([C@@H](C)[C@H](OC)c2ccccc2Br)[C@@H]2[C@H]1c1ccccc1N2C	none (no result: FXN GAA850 act, DAX1 inh-1)
CCCC(=O)N1c2ccc(Cl)cc2C(c2ccccc2)=NCC1C(=O)NC(C)(C)C (centres undefined)	none (no result: FXN GAA850 act, DAX1 inh-1)
C=C1C(=O)C(C)=C2C(=O)N3Cc4[nH]c5ccccc5c4CC3(C(=O)OC)C12 (centres undefined)	none (no result: FXN GAA850 act, DAX1 inh-1)
CN1CCC(N(C)c2ncnc3ccc(Br)cc23)CC1	none
NC(Cc1ccc(N(CCCl)CCCl)cc1)C(=O)O (centres undefined)	none (no result: FXN GAA850 act, DAX1 inh-1)
COc1cc(C2c3cc(O)c(OC)cc3CC3C(=O)OCC32)ccc1O (centres undefined)	DAX1 inh-1 4.8
O=C(CCN1CC=C(c2ccccc2)CC1)NCc1ccccc1	none

Assay outcomes deposited in PubChem BioAssay by The Scripps Research Institute Molecular Screening Center.
